These results are taken from PubChem BioAssay AID1628 (Sanford-Burnham Center for Chemical Genomics, 2009).

In all, about 190,000 compounds went through this assay and about 930 (0.49%) were called active.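 Rule for the calls: active = z-score of insulin promoter reporter brightness in nuclei below -3 at 5 µM, with at least 500 cells counted; inconclusive = wells with under 500 cells, flagged as toxic or sparse; inactive = the rest.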 The list shows a part of the results. Entries with a potency or affinity are not part of this list.

The nature of this assay: insulin promoter down-regulators in MIN6 cells, imaging, high-content screening, mouse beta cells (AID 1628). Conditions: MIN6 insulin promoter GFP reporter, at 5 µM, hits give low values.
Turning to `CCn1c(SCC(=O)c2c[nH]c3ccccc23)nc2cc(S(=O)(=O)N3CCOCC3)ccc21`, the z-score is 3.09 (inactive).

Consider `CCN(CC)c1ccc2cc(C(=O)Nc3ccccn3)c(=O)oc2c1`, for which the z-score was 6.12 (inactive).

In the case of `CCCCSc1ncc(C(=O)OCC)c(N)n1`, the z-score was 2.51 (inactive).

Turning to `C/C(N)=C(/C#N)C(=O)CSc1nnnn1-c1ccc(C)cc1C`, the z-score is -3.38 (active).

Turning to `CCC(C)NS(=O)(=O)c1ccc(NC(=O)Cc2ccc(OC)cc2)cc1` (stereo not drawn), the z-score was -3.19 (active).

For the molecule `CCOC(=O)c1c2c3c(c(Cl)ccc3[nH]c1=O)C(=O)c1ccccc1-2`, the z-score is -3.28 (active).

On to `Cc1cccc(-n2nnc(C(=O)NCc3ccccc3Cl)c2N)c1`, for which the z-score is 1.52 (inactive).

`CCOc1ccc(NC(=O)C2CCC(C)(C(=O)O)C2(C)C)cc1` (stereo not drawn): the z-score is 3.64 (inactive).

Turning to `CN1CC=C2C(C#N)=C(N)C(C#N)(C#N)[C@H](c3cccc(Cl)c3)C2C1` (stereo partly drawn), the z-score was 15.9 (inactive).

As for `Brc1ccc2oc3c(N4CCOCC4)ncnc3c2c1`, the z-score was -0.34 (inactive).

With `CCOc1ccc(-n2c(O)c(/C=N/Nc3nnc(C)c(=O)[nH]3)c3ccccc3c2=O)cc1`, the z-score is -5.62 (active).

In the case of `CN(c1ccccc1)c1ccc(/C=c2\s/c(=C(/C#N)C(=O)C(C)(C)C)n(Cc3ccco3)c2=O)cc1`, the z-score is 12.8 (inactive).

On to `COc1ccc(OC)c(C(c2nnnn2C2CCCC2)N2CCN(c3ccccc3F)CC2)c1` (stereo not drawn), for which the z-score is -4.67 (active).

Turning to `COc1ccc(-n2c(Cc3cccn3C)nnc2SCC(=O)Nc2cccc(C)c2C)cc1`, the z-score is 3.05 (inactive).

Regarding `COC(=O)c1ccc(OCCn2cnc3ccccc3c2=O)cc1`, the z-score was 0.57 (inactive).

In the case of `COc1cc(OC)cc(-c2cc3nc4c(c(N5CCN(c6ncccn6)CC5)n3n2)CCCC4)c1`, the z-score was -3.61 (active).

Consider `COc1ccc2nc(SCC(=O)Nc3c(C)cccc3C)[nH]c2c1`, for which the z-score was 3.26 (inactive).

In the case of `Fc1ccc(NCc2nnc(SCc3nnc(-c4ccccc4)o3)n2Cc2ccccc2)cc1`, the z-score is -4.77 (active).

In the case of `Cc1c(CNC(=O)c2nn3c(c2Cl)NC(c2ccccc2)CC3C(F)(F)F)cnn1C` (stereo not drawn), the z-score is -4.22 (active).

Consider `O=C(COC(=O)Cn1cnc2ccccc2c1=O)Nc1cc(Cl)ccc1[N+](=O)[O-]`, for which the z-score is -4.27 (active).

`Nc1c(Cl)ncnc1N1CCCC1`: the z-score was -3.27 (active).

For the molecule `CCCCN1C(=O)/C(=C/C=C2\SCCN2C)SC1=S`, the z-score was 13.8 (inactive).

Take `CC(C)OC(=O)c1c2c(n3ccccc13)C(=O)c1ccccc1C2=O`: the z-score is 11.7 (inactive).

For the molecule `Cc1ccc(CNc2ccc3c(c2)OCO3)cc1`, the z-score is 5.54 (inactive).

In the case of `CCOC(=O)N1CCN(C(=O)NC2CCCCC2)CC1`, the z-score is 3.74 (inactive).

For `O=C(Nc1nnc(-c2ccccc2)o1)Nc1ccccc1Cl`, the z-score is 3.77 (inactive).

For the molecule `CNC(=O)c1c(NC(=O)c2ccc(S(=O)(=O)N3CCCc4ccccc43)cc2)sc2c1CCN(C)C2`, the z-score was 8.33 (inactive).

For `N#C/C(=C\N1CCN(Cc2ccc3c(c2)OCO3)CC1)c1nc2ccccc2s1`, the z-score was 3.92 (inactive).
